In PMC7862700, “An all-to-all approach to the identification of sequence-specific readers for epigenetic DNA modifications on cytosine” one finds binding signal data, which are given here for one sequence.

Experiment in all cases: DAPPL (digital affinity profiling via proximity ligation, sequencing); 10 mM Tris-HCl pH 7.5, 50 mM NaCl, 1 mM DTT, 4% glycerol, room temperature, 30 min; GST-TFs on glutathione beads, 16-mer random dsDNA library, 0.1% formaldehyde crosslink after washing; high values mean tight binding
Assay [1] concerns the target T1, FEV (Homo sapiens, UniProt Q99581 1-238).
T1 sequence: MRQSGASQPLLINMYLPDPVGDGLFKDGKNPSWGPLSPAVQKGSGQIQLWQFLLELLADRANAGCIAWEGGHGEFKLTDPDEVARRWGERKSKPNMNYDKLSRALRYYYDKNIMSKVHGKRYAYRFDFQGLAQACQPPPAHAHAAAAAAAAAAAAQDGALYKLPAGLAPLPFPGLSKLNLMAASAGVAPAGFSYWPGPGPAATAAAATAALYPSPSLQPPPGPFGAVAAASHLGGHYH
The conditions noted are these: protein: recombinant; tags: N-terminal GST; dsDNA, one strand shown. A digest of the protocol: (§1)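 Binding signal is each hexamer's read frequency for a factor divided by its frequency in the tag-only sample. The factors were GST-fused human transcription factors from yeast, captured on glutathione beads, DNA-barcoded and pooled with that sample. Pools were incubated with 200 nmole of a random double-stranded 16-mer DNA library in Tris/NaCl/DTT/glycerol buffer at room temperature for 30 min, then washed, crosslinked with 0.1% formaldehyde, proximity-ligated with BsaI/T4 ligase (1 h, 37 °C), PCR-amplified and sequenced on an Illumina NextSeq500.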

For assay [2], the target named is ETV5 (Homo sapiens, UniProt P41161 1-510). The conditions noted are these: protein: recombinant; tags: N-terminal GST; dsDNA, one strand shown. A digest of the protocol: as §1
The target of assay [3] is HSF1 (Homo sapiens, UniProt Q00613 1-529). The conditions noted are these: protein: recombinant; tags: N-terminal GST; chain copies: 3; dsDNA, one strand shown. Summed up:
as §1

Assay [4] concerns the target T2, SPIC (Homo sapiens, UniProt Q8N5J4 1-248).
T2 sequence: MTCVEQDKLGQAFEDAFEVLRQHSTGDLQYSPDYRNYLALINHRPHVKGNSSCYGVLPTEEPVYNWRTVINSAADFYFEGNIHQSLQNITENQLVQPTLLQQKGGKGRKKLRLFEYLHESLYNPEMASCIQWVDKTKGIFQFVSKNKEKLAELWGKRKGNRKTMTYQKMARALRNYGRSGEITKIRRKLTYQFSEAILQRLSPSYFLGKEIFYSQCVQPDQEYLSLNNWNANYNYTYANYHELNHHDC
The conditions noted are these: protein: recombinant; tags: N-terminal GST; dsDNA, one strand shown. A digest of the protocol: as §1

Assay [5] addresses ELF4 (Homo sapiens, UniProt Q99607 1-663). The conditions noted are these: protein: recombinant; tags: N-terminal GST; dsDNA, one strand shown. A digest of the protocol: as §1
Assay [6] deals with T3, ELK4 (Homo sapiens, UniProt P28324-2 1-405).
T3 sequence: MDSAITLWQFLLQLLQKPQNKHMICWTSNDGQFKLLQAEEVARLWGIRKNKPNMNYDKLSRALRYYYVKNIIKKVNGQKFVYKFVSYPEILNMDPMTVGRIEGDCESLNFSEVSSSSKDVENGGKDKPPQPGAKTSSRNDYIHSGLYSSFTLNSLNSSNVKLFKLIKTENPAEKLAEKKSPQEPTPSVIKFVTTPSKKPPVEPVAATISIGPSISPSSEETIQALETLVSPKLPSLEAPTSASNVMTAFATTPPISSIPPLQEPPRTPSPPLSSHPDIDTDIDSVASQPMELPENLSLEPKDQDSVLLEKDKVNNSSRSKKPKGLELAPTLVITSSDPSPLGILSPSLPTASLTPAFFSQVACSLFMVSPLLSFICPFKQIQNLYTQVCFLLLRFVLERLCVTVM
The conditions noted are these: protein: recombinant; tags: N-terminal GST; dsDNA, one strand shown. Summed up:
as §1

Assay [7] addresses T4, ETV2 (Homo sapiens, UniProt O00321 1-342).
T4 sequence: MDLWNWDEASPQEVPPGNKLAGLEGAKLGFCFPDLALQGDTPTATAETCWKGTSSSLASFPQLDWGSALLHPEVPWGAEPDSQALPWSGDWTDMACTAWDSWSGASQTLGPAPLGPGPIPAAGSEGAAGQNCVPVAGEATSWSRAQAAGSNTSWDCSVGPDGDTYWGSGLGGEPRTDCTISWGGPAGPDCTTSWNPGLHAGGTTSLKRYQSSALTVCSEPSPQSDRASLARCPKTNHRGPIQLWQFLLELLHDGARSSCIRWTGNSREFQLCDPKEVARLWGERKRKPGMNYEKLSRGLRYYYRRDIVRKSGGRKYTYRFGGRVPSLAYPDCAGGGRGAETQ
The conditions noted are these: protein: recombinant; tags: N-terminal GST; dsDNA, one strand shown. Summed up:
as §1

Assay [8] concerns the target T5, ELF3 (Homo sapiens, UniProt P78545 1-371).
T5 sequence: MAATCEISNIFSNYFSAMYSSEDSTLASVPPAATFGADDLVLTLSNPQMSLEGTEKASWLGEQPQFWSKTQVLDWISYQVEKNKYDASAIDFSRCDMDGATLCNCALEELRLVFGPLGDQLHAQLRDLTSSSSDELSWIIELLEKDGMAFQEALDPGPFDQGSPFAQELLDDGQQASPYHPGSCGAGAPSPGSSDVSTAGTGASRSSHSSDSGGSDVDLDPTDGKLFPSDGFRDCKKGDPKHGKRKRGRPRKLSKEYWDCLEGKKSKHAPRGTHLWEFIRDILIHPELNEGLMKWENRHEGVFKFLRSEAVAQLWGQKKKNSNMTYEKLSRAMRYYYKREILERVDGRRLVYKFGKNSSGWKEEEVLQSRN
The conditions noted are these: protein: recombinant; tags: N-terminal GST; dsDNA, one strand shown. Summed up:
as §1

For assay [9], the target named is CRX (Homo sapiens, UniProt O43186 1-299). The conditions noted are these: protein: recombinant; tags: N-terminal GST; dsDNA, one strand shown. A digest of the protocol: as §1
Assay [10] addresses ETV1 (Homo sapiens, UniProt P50549 1-477). The conditions noted are these: protein: recombinant; tags: N-terminal GST; dsDNA, one strand shown. A digest of the protocol:
as §1

For assay [11], the target named is T6, ERF (Homo sapiens, UniProt P50548 1-548).
T6 sequence: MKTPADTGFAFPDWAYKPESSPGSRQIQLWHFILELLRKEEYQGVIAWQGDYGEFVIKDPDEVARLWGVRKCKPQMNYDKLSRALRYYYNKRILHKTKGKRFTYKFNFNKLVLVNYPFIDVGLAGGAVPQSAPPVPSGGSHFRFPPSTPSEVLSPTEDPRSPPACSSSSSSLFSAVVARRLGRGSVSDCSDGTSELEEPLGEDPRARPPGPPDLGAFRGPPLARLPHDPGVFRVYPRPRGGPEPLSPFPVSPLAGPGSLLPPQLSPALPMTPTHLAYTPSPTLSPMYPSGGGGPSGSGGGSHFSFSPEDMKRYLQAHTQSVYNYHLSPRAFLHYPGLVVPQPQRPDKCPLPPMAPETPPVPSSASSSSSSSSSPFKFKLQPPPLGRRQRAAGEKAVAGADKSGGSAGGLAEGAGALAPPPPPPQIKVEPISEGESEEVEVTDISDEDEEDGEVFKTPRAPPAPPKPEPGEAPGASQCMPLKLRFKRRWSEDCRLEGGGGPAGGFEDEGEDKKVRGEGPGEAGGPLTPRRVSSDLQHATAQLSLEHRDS
The conditions noted are these: protein: recombinant; tags: N-terminal GST; dsDNA, one strand shown. A digest of the protocol:
as §1

Assay [12] concerns the target T7, ETV3L (Homo sapiens, UniProt Q6ZN32 1-361).
T7 sequence: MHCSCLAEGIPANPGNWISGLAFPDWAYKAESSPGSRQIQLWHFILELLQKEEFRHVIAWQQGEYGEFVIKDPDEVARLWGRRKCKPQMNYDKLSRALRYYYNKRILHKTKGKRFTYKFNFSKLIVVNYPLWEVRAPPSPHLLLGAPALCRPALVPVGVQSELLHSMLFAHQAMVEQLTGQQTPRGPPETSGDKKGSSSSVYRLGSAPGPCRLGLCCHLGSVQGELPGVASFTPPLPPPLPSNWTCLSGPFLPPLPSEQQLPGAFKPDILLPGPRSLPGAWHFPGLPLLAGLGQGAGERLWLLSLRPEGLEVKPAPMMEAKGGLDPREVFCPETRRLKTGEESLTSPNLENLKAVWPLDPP
The conditions noted are these: protein: recombinant; tags: N-terminal GST; dsDNA, one strand shown. Summed up: as §1

In assay [13] the target is T8, ETS2 (Homo sapiens, UniProt P15036 1-469).
T8 sequence: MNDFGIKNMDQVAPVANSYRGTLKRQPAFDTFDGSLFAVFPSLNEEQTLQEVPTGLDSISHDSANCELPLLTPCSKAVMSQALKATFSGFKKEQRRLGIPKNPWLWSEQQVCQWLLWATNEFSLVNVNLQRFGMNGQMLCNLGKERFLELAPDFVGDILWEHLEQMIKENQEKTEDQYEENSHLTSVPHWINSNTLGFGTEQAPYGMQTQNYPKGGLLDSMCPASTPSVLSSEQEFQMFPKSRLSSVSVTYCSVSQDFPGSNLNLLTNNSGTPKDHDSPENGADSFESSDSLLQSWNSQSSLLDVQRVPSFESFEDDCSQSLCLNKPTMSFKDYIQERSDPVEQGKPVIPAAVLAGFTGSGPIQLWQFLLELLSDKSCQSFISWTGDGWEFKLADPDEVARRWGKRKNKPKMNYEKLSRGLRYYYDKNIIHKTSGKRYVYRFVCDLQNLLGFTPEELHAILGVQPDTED
The conditions noted are these: protein: recombinant; tags: N-terminal GST; dsDNA, one strand shown. A digest of the protocol:
as §1

Assay [14] concerns the target T9, SPDEF (Homo sapiens, UniProt O95238 1-335).
T9 sequence: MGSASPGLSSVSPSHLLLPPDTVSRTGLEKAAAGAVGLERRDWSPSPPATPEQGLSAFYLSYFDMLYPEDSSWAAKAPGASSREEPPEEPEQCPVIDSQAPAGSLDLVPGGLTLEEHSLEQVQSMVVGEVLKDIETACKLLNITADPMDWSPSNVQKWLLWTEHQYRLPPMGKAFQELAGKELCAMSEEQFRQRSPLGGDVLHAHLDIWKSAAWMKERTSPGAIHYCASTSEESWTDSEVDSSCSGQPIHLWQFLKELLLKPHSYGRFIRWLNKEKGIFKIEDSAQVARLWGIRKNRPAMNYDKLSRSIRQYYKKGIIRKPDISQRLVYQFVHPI
The conditions noted are these: protein: recombinant; tags: N-terminal GST; dsDNA, one strand shown. A digest of the protocol:
as §1

In assay [15] the target is T10, ETV7 (Homo sapiens, UniProt Q9Y603 1-341).
T10 sequence: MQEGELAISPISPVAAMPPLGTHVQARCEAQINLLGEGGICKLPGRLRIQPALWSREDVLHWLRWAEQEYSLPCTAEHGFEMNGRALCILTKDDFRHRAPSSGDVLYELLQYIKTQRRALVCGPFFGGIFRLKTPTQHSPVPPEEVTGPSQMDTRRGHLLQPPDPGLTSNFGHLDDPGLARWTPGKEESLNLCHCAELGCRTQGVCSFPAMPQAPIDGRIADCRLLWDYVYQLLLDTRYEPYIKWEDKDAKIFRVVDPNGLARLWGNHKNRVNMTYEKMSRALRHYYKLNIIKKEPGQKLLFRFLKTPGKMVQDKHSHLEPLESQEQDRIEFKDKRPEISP
The conditions noted are these: protein: recombinant; tags: N-terminal GST; dsDNA, one strand shown. Summed up:
as §1

Assay [16] deals with T11, ELF5 (Homo sapiens, UniProt Q9UKW6-2 1-255).
T11 sequence: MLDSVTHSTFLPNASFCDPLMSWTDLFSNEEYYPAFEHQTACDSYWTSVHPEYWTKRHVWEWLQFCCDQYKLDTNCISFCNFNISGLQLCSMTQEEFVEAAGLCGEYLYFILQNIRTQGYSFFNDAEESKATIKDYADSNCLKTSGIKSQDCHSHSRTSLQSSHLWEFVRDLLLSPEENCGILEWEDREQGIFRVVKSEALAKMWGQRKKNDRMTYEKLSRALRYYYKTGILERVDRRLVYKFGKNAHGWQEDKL
The conditions noted are these: protein: recombinant; tags: N-terminal GST; dsDNA, one strand shown. A digest of the protocol: as §1

Assay [17] deals with T12, ETV3 (Homo sapiens, UniProt P41162-2 1-143).
T12 sequence: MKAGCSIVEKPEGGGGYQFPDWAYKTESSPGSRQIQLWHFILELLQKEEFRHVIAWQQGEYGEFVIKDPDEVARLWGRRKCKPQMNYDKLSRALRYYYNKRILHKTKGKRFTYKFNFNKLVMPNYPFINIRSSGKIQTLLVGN
The conditions noted are these: protein: recombinant; tags: N-terminal GST; dsDNA, one strand shown. A digest of the protocol:
as §1

Assay [18] addresses ETV6 (Homo sapiens, UniProt P41212 1-452). The conditions noted are these: protein: recombinant; tags: N-terminal GST; dsDNA, one strand shown. A digest of the protocol: as §1

HSF1, sequence (Q00613 whole entry): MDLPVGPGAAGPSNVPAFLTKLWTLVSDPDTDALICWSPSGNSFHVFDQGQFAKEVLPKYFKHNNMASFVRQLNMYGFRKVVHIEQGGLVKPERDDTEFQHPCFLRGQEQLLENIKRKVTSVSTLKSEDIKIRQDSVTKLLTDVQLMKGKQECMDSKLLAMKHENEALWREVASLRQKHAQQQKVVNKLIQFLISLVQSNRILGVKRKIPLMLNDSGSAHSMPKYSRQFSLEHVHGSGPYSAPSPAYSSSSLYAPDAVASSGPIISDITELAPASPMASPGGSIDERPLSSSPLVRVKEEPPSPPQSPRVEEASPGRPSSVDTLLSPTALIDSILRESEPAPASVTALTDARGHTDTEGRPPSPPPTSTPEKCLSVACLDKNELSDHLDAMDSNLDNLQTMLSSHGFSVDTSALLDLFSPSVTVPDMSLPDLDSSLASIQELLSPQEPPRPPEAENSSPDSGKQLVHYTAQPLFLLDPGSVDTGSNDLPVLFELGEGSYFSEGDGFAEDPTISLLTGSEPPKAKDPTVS
ETV5, sequence (P41161 whole entry): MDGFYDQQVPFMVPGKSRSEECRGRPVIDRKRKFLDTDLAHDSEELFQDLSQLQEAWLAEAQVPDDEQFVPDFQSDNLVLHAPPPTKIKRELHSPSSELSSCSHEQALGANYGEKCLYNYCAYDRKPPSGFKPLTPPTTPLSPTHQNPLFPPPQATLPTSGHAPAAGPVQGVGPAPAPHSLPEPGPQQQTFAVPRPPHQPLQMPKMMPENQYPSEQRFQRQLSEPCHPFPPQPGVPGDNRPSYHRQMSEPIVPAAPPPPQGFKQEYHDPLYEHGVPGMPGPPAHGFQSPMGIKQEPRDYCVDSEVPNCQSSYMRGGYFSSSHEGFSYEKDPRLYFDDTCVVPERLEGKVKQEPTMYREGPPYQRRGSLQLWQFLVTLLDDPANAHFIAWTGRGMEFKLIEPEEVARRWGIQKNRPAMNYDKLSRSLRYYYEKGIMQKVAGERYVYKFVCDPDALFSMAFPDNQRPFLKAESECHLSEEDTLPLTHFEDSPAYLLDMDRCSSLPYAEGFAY
ETV1, sequence (P50549 whole entry): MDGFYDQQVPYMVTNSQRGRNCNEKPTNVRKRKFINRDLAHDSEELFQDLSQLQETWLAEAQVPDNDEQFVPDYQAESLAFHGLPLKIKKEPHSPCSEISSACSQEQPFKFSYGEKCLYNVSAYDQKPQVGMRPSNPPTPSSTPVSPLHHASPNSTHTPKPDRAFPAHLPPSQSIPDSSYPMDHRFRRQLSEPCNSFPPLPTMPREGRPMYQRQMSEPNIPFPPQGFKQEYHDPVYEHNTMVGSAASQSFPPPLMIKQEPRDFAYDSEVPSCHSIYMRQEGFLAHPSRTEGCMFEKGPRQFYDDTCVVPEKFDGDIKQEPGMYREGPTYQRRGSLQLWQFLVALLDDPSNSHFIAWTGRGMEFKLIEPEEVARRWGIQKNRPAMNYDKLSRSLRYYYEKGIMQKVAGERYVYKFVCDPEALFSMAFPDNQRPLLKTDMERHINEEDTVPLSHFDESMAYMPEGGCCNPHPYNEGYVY
ETV6, sequence (P41212 whole entry): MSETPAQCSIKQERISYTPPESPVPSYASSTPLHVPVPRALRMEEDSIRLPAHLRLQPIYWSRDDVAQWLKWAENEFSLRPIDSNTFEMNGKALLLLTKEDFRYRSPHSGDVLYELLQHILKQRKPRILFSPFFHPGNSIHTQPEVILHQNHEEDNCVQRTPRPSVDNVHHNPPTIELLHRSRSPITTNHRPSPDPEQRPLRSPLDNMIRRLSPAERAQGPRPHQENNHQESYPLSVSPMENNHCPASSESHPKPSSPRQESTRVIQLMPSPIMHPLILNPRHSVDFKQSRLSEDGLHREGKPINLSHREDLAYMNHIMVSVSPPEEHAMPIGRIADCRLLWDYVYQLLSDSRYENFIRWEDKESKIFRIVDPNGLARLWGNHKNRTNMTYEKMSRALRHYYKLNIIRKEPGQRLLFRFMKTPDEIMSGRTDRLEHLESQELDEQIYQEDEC
ELF4, sequence (Q99607 whole entry): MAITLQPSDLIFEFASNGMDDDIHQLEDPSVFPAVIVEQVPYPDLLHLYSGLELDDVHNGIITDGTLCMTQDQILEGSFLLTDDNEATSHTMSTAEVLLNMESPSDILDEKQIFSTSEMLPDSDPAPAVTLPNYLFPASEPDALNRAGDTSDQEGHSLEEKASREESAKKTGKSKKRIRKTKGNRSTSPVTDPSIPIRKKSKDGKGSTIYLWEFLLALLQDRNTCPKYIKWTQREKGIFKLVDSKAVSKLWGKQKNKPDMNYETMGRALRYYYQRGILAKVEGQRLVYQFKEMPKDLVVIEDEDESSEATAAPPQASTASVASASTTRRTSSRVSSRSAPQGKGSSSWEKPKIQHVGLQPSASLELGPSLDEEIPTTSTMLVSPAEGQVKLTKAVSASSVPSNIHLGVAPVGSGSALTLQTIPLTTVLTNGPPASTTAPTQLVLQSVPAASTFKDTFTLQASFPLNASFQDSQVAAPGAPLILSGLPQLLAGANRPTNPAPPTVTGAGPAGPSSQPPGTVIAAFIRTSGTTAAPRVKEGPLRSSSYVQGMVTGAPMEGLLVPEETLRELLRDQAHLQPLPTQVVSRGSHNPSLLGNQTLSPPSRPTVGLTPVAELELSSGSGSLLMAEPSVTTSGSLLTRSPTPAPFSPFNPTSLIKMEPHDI
CRX, sequence (O43186 whole entry): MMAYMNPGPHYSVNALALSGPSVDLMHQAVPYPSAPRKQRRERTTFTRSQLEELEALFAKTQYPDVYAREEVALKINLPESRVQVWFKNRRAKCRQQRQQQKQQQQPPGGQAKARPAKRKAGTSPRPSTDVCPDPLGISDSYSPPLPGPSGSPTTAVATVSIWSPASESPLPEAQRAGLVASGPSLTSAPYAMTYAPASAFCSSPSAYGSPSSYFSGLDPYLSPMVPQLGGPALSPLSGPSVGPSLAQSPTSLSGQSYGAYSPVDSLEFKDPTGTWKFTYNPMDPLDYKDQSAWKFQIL

As for CTCTGG, the binding signal in [1] is 1.33 fold enrichment (6-mer frequency, TF over GST control); in assay [2], 1.32 fold enrichment (6-mer frequency, TF over GST control); in assay [3] it was 1.81 fold enrichment (6-mer frequency, TF over GST control); in assay [4], 1.25 fold enrichment (6-mer frequency, TF over GST control); in assay [5] it was 1.36 fold enrichment (6-mer frequency, TF over GST control); in [6], 1.23 fold enrichment (6-mer frequency, TF over GST control). Further, the binding signal in [7] is 1.09 fold enrichment (6-mer frequency, TF over GST control); in assay [8], 1.37 fold enrichment (6-mer frequency, TF over GST control); in [9], 1.35 fold enrichment (6-mer frequency, TF over GST control); in assay [10] it was 1.22 fold enrichment (6-mer frequency, TF over GST control); in [11], 1.36 fold enrichment (6-mer frequency, TF over GST control); in assay [12], 1.45 fold enrichment (6-mer frequency, TF over GST control). Also, the binding signal in assay [13] is 1.19 fold enrichment (6-mer frequency, TF over GST control); in [14] it was 1.19 fold enrichment (6-mer frequency, TF over GST control); in [15] it was 1.33 fold enrichment (6-mer frequency, TF over GST control); in [16] it was 1.21 fold enrichment (6-mer frequency, TF over GST control); in assay [17], 1.31 fold enrichment (6-mer frequency, TF over GST control); in assay [18] it was 1.39 fold enrichment (6-mer frequency, TF over GST control).
